From paper PMC5540273 (PLoS ONE, 2017)

Key:
Details in all cases: concentration: 1 μM, replicates: in singlicate; n = 1
CDKL3 = tested on: CDKL3
CDKL5 = tested on: CDKL5
CHEK1 = tested on: CHEK1
CHEK2 = tested on: CHEK2
CIT = tested on: CIT
CLK1 = tested on: CLK1
CLK2 = tested on: CLK2
CLK3 = tested on: CLK3
CLK4 = tested on: CLK4
CSF1R-autoinhibited = tested on: CSF1R-autoinhibited
CSF1R = tested on: CSF1R
CSK = tested on: CSK
CSNK1A1L = tested on: CSNK1A1L
CSNK1A1 = tested on: CSNK1A1
CSNK1D = tested on: CSNK1D
CSNK1E = tested on: CSNK1E
CSNK1G1 = tested on: CSNK1G1
CSNK1G2 = tested on: CSNK1G2
CSNK1G3 = tested on: CSNK1G3
CSNK2A1 = tested on: CSNK2A1
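Also: KINOMEscan kinase panel screen.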

For `COc1cc(Nc2nccc(N3CCC(NC(=O)C4COc5ccccc5O4)C3)n2)cc(OC)c1OC` (centres unmarked) [GSK1379761], which “%Inh” value (CDKL3) is on record?
Its value is 0%.

And the “%Inh” value (CDKL5)?
Its value is 0%.

What about the “%Inh” value (CHEK1) of the same molecule?
The value was 0%.

And the “%Inh” value (CHEK2)?
Its value is 29%.

And the “%Inh” value (CIT)?
The value was 33%.

And the “%Inh” value (CLK1)?
The value was 3%.

And the “%Inh” value (CLK2)?
The value was 0%.

And the “%Inh” value (CLK3)?
Its value is 0%.

What about the “%Inh” value (CLK4) of the same molecule?
The value was 0%.

And the “%Inh” value (CSF1R-autoinhibited)?
The value was 58%.

And the “%Inh” value (CSF1R)?
Its value is 20%.

What about the “%Inh” value (CSK) of the same molecule?
Its value is 0%.

And the “%Inh” value (CSNK1A1L)?
Its value is 0%.

And the “%Inh” value (CSNK1A1)?
Its value is 0%.

And the “%Inh” value (CSNK1D)?
The value was 0%.

And the “%Inh” value (CSNK1E)?
The value was 0%.

And the “%Inh” value (CSNK1G1)?
The value was 3%.

And the “%Inh” value (CSNK1G2)?
Its value is 0%.

What about the “%Inh” value (CSNK1G3) of the same molecule?
Its value is 2%.

And the “%Inh” value (CSNK2A1)?
The value was 0%.

Which “%Inh” value (CDKL3) does the source give for `COc1ccc(-n2cnc3c(N)ncnc32)cc1` [SKF-97236] here?
The value was 0%.

And the “%Inh” value (CDKL5)?
The value was 0%.

What about the “%Inh” value (CHEK1) of the same molecule?
Its value is 2%.

What about the “%Inh” value (CHEK2) of the same molecule?
The value was 0%.

And the “%Inh” value (CIT)?
The value was 19%.

And the “%Inh” value (CLK1)?
Its value is 48%.

What about the “%Inh” value (CLK2) of the same molecule?
Its value is 48%.

And the “%Inh” value (CLK3)?
Its value is 0%.

And the “%Inh” value (CLK4)?
Its value is 47%.

And the “%Inh” value (CSF1R-autoinhibited)?
The value was 0%.

And the “%Inh” value (CSF1R)?
Its value is 0%.

And the “%Inh” value (CSK)?
Its value is 4%.

What about the “%Inh” value (CSNK1A1L) of the same molecule?
Its value is 7%.

What about the “%Inh” value (CSNK1A1) of the same molecule?
The value was 33%.

And the “%Inh” value (CSNK1D)?
Its value is 42%.

What about the “%Inh” value (CSNK1E) of the same molecule?
Its value is 34%.

And the “%Inh” value (CSNK1G1)?
The value was 13%.

And the “%Inh” value (CSNK1G2)?
Its value is 11%.

What about the “%Inh” value (CSNK1G3) of the same molecule?
The value was 6%.

What about the “%Inh” value (CSNK2A1) of the same molecule?
The value was 12%.

For `CCC(=O)c1c(-c2ccccc2)c2cc(Cl)ccc2c(=O)n1Cc1cc(S(C)(=O)=O)n(CC(N)=O)n1`, which “%Inh” value (CDKL3) is on record?
Its value is 16%.

And the “%Inh” value (CDKL5)?
The value was 0%.

And the “%Inh” value (CHEK1)?
The value was 0%.

And the “%Inh” value (CHEK2)?
The value was 0%.

And the “%Inh” value (CIT)?
The value was 11%.

What about the “%Inh” value (CLK1) of the same molecule?
The value was 0%.

And the “%Inh” value (CLK2)?
The value was 7%.

What about the “%Inh” value (CLK3) of the same molecule?
Its value is 0%.

What about the “%Inh” value (CLK4) of the same molecule?
Its value is 63%.

What about the “%Inh” value (CSF1R-autoinhibited) of the same molecule?
The value was 0%.

And the “%Inh” value (CSF1R)?
The value was 0%.

And the “%Inh” value (CSK)?
Its value is 4%.

What about the “%Inh” value (CSNK1A1L) of the same molecule?
The value was 0%.

And the “%Inh” value (CSNK1A1)?
The value was 0%.

What about the “%Inh” value (CSNK1D) of the same molecule?
Its value is 0%.

What about the “%Inh” value (CSNK1E) of the same molecule?
The value was 0%.

What about the “%Inh” value (CSNK1G1) of the same molecule?
The value was 0%.

What about the “%Inh” value (CSNK1G2) of the same molecule?
The value was 0%.

What about the “%Inh” value (CSNK1G3) of the same molecule?
The value was 0%.

What about the “%Inh” value (CSNK2A1) of the same molecule?
Its value is 0%.

With `COc1cccc(-n2cnc3c(N)ncnc32)c1` [SKF-97416] as the molecule, how does the “%Inh” value (CDKL3) read?
The value was 0%.

And the “%Inh” value (CDKL5)?
The value was 14%.

What about the “%Inh” value (CHEK1) of the same molecule?
The value was 0%.

And the “%Inh” value (CHEK2)?
The value was 25%.

And the “%Inh” value (CIT)?
Its value is 8%.

And the “%Inh” value (CLK1)?
The value was 6%.

What about the “%Inh” value (CLK2) of the same molecule?
The value was 3%.

What about the “%Inh” value (CLK3) of the same molecule?
The value was 0%.

And the “%Inh” value (CLK4)?
The value was 0%.

And the “%Inh” value (CSF1R-autoinhibited)?
The value was 16%.

And the “%Inh” value (CSF1R)?
Its value is 7%.

And the “%Inh” value (CSK)?
Its value is 8%.

What about the “%Inh” value (CSNK1A1L) of the same molecule?
The value was 0%.

What about the “%Inh” value (CSNK1A1) of the same molecule?
Its value is 31%.

And the “%Inh” value (CSNK1D)?
Its value is 12%.

And the “%Inh” value (CSNK1E)?
Its value is 0%.

And the “%Inh” value (CSNK1G1)?
The value was 0%.

What about the “%Inh” value (CSNK1G2) of the same molecule?
Its value is 0%.

What about the “%Inh” value (CSNK1G3) of the same molecule?
Its value is 3%.

And the “%Inh” value (CSNK2A1)?
Its value is 0%.

Which “%Inh” value (CDKL3) does the source give for `COc1ccc(Nc2nccc(N3CCC(NS(=O)(=O)c4ccc(NC(C)=O)cc4)C3)n2)cc1` (centres unmarked) [GSK1379729] here?
Its value is 4%.

What about the “%Inh” value (CDKL5) of the same molecule?
Its value is 0%.

What about the “%Inh” value (CHEK1) of the same molecule?
The value was 14%.

And the “%Inh” value (CHEK2)?
Its value is 0%.

What about the “%Inh” value (CIT) of the same molecule?
Its value is 22%.

What about the “%Inh” value (CLK1) of the same molecule?
The value was 25%.

And the “%Inh” value (CLK2)?
The value was 0%.

What about the “%Inh” value (CLK3) of the same molecule?
The value was 0%.

What about the “%Inh” value (CLK4) of the same molecule?
The value was 27%.

And the “%Inh” value (CSF1R-autoinhibited)?
Its value is 0%.

What about the “%Inh” value (CSF1R) of the same molecule?
Its value is 1%.

What about the “%Inh” value (CSK) of the same molecule?
Its value is 0%.

And the “%Inh” value (CSNK1A1L)?
Its value is 13%.

And the “%Inh” value (CSNK1A1)?
Its value is 32%.

And the “%Inh” value (CSNK1D)?
Its value is 17%.

And the “%Inh” value (CSNK1E)?
The value was 25%.

And the “%Inh” value (CSNK1G1)?
The value was 6%.

And the “%Inh” value (CSNK1G2)?
The value was 18%.

And the “%Inh” value (CSNK1G3)?
Its value is 28%.

And the “%Inh” value (CSNK2A1)?
Its value is 15%.

Which “%Inh” value (CDKL3) does the source give for `Cc1ccc(Oc2ccc(Nc3ncnc4cc[nH]c34)cc2C)cn1` here?
The value was 3%.

And the “%Inh” value (CDKL5)?
Its value is 3%.

And the “%Inh” value (CHEK1)?
Its value is 6%.

What about the “%Inh” value (CHEK2) of the same molecule?
Its value is 22%.

What about the “%Inh” value (CIT) of the same molecule?
The value was 57%.

What about the “%Inh” value (CLK1) of the same molecule?
Its value is 0%.

What about the “%Inh” value (CLK2) of the same molecule?
The value was 0%.

What about the “%Inh” value (CLK3) of the same molecule?
Its value is 0%.

What about the “%Inh” value (CLK4) of the same molecule?
Its value is 24%.

What about the “%Inh” value (CSF1R-autoinhibited) of the same molecule?
Its value is 0%.

What about the “%Inh” value (CSF1R) of the same molecule?
The value was 5%.

What about the “%Inh” value (CSK) of the same molecule?
Its value is 20%.

And the “%Inh” value (CSNK1A1L)?
Its value is 11%.

And the “%Inh” value (CSNK1A1)?
The value was 8%.

And the “%Inh” value (CSNK1D)?
Its value is 0%.

What about the “%Inh” value (CSNK1E) of the same molecule?
Its value is 0%.

And the “%Inh” value (CSNK1G1)?
The value was 12%.

What about the “%Inh” value (CSNK1G2) of the same molecule?
The value was 13%.

And the “%Inh” value (CSNK1G3)?
The value was 0%.

What about the “%Inh” value (CSNK2A1) of the same molecule?
Its value is 32%.

Which results are given for `CCCNC(=O)Nc1ccc(Oc2ncnc3ccn(C)c23)cc1`?
%Inh (CDKL3): 18%; %Inh (CDKL5): 7%; %Inh (CHEK1): 0%; %Inh (CHEK2): 0%; %Inh (CIT): 1%; %Inh (CLK1): 0%; %Inh (CLK2): 0%; %Inh (CLK3): 0%; %Inh (CLK4): 4%; %Inh (CSF1R-autoinhibited): 7%; %Inh (CSF1R): 29%; %Inh (CSK): 0%; %Inh (CSNK1A1L): 7%; %Inh (CSNK1A1): 10%; %Inh (CSNK1D): 9%; %Inh (CSNK1E): 0%; %Inh (CSNK1G1): 2%; %Inh (CSNK1G2): 11%; %Inh (CSNK1G3): 0%; %Inh (CSNK2A1): 0%

Which results are given for `Nc1nc(-c2ccccc2F)c(-c2ccnc3ccccc23)s1` [GW560459]?
%Inh (CDKL3): 0%; %Inh (CDKL5): 0%; %Inh (CHEK1): 0%; %Inh (CHEK2): 14%; %Inh (CIT): 30%; %Inh (CLK1): 12%; %Inh (CLK2): 0%; %Inh (CLK3): 8%; %Inh (CLK4): 7%; %Inh (CSF1R-autoinhibited): 24%; %Inh (CSF1R): 0%; %Inh (CSK): 0%; %Inh (CSNK1A1L): 7%; %Inh (CSNK1A1): 72%; %Inh (CSNK1D): 66%; %Inh (CSNK1E): 51%; %Inh (CSNK1G1): 13%; %Inh (CSNK1G2): 1%; %Inh (CSNK1G3): 25%; %Inh (CSNK2A1): 0%

What does the source list for `COc1cc(Nc2nccc(N3CCC(NC(=O)C(C)c4ccc(Cl)cc4)C3)n2)cc(OC)c1OC` (centres unmarked) [GSK1379757]?
%Inh (CDKL3): 0%; %Inh (CDKL5): 0%; %Inh (CHEK1): 0%; %Inh (CHEK2): 8%; %Inh (CIT): 9%; %Inh (CLK1): 22%; %Inh (CLK2): 0%; %Inh (CLK3): 43%; %Inh (CLK4): 18%; %Inh (CSF1R-autoinhibited): 0%; %Inh (CSF1R): 4%; %Inh (CSK): 0%; %Inh (CSNK1A1L): 0%; %Inh (CSNK1A1): 0%; %Inh (CSNK1D): 0%; %Inh (CSNK1E): 18%; %Inh (CSNK1G1): 0%; %Inh (CSNK1G2): 0%; %Inh (CSNK1G3): 25%; %Inh (CSNK2A1): 1%

What does the source list for `CCc1ccc(-c2ccc3c(c2)-c2nn(C)cc2S(=O)(=O)N3C)cc1`?
%Inh (CDKL3): 0%; %Inh (CDKL5): 0%; %Inh (CHEK1): 0%; %Inh (CHEK2): 0%; %Inh (CIT): 0%; %Inh (CLK1): 0%; %Inh (CLK2): 13%; %Inh (CLK3): 0%; %Inh (CLK4): 0%; %Inh (CSF1R-autoinhibited): 2%; %Inh (CSF1R): 0%; %Inh (CSK): 2%; %Inh (CSNK1A1L): 0%; %Inh (CSNK1A1): 2%; %Inh (CSNK1D): 0%; %Inh (CSNK1E): 0%; %Inh (CSNK1G1): 0%; %Inh (CSNK1G2): 7%; %Inh (CSNK1G3): 0%; %Inh (CSNK2A1): 0%
